Shown are actives, neighbours in structure and some others; about 7.3% of the full set was active somewhere.
KinaseGlo FLuc: Counterscreen for Luciferase (Kinase-Glo TM) Inhibition; Potency, µM (titrated, usually from 38.3 µM), without a hit: top-dose activity change, negative = inhibition, hits mostly inhibitors; Kinase-Glo luciferase, ATP luminescence, 8 min; 0.28% of 200,000 active; Luciferin 4-monooxygenase (Photuris pensylvanica), Q27757; further: on the % scale 0 is the no-effect control and ±100 the full control effect; nearly all actives have a fitted effect of over 60% in size
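Kinase-Glo luciferase light output from ATP and luciferin was measured with 10 uM ATP, within the enzyme's linear range. Buffer: 50 mM imidazole pH 7.2, 50 mM KCl, 7 mM MgCl2, 0.01% Tween 20, 0.05% BSA; luminescence read after 8 min at ambient temperature.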
SMN2 splice enh: qHTS Assay for Enhancers of SMN2 Splice Variant Expression. HEK293 SMN2-luciferase splicing reporter, luminescence, 30-36 h. Potency, µM (doses to about 46.1 µM), for the others: at the highest dose activity change, positive = activation, actives largely listed as activators. 2.8% of 210,000 active. AID 1458, 2008; further: % of control where 0% means no effect; nearly all actives have a fitted effect of over 55% in size
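HEK293 cells carry an SMN2 […]–luciferase reporter in which exon 7 inclusion puts luciferase in frame. Cells were plated 10-12 h before compound addition, then incubated 30-36 h at 37C. ONE-Glo luminescence was read; sodium butyrate at 4.5 mM final served as control.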
FLuc modulator: qHTS profiling assay for firefly luciferase inhibitor/activator using purifed enzyme and Km concentrations of substrates (counterscreen for miR-21 project). Luciferin 4-monooxygenase (Photinus pyralis), P08659. purified FLuc, Km substrates, luminescence inhibition. Potency, µM (doses to about 57.5 µM), for inactives: at the highest dose activity change, negative = inhibition, usual class: inhibitors. 6.9% of 360,000 active;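 further: plate controls were vehicle for no effect and reference inhibitor for full effect; nearly all actives have a fitted effect of over 55% in size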
Target sequence (P08659 whole entry, looked up): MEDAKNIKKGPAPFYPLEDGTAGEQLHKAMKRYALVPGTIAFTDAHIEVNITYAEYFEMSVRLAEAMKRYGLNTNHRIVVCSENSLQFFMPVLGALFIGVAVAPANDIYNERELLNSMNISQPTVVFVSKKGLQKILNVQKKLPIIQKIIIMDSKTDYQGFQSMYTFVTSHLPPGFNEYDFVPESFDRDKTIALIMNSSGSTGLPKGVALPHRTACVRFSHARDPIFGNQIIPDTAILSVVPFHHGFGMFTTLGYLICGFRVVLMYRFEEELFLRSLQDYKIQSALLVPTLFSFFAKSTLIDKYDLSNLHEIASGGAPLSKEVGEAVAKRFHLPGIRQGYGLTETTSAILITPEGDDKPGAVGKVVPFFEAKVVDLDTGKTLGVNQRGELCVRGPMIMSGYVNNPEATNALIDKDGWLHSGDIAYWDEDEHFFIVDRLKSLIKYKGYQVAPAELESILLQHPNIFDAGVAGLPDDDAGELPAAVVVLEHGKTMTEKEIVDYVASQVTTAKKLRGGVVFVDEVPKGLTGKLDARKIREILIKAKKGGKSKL
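Purified P. pyralis luciferase (10nM final) with 10uM D-luciferin and 10uM ATP (Km levels) in 50mM Tris acetate pH 7.5, 10mM Mg acetate, 0.01% Tween-20, 0.05% BSA; qHTS 6-point titration, ~60 µM downward; luminescence read.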
Rab9 promoter act: qHTS Assay for Rab9 Promoter Activators. Potency, µM (doses to about 9.22 µM), for inactives: top-dose activation, negative = inhibition, actives largely listed as activators. AID 485297, 2010. Huh7 Rab9 promoter-luciferase reporter, luminescence, 24 h. 2.8% of 320,000 active; further: % of control where 0% means no effect; nearly all actives have a fitted effect of over 60% in size
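Promoter activation is measured as luciferase luminescence in Huh7 cells stably transfected with a Rab9 promoter–luciferase construct, following 24 h compound exposure at 37 °C and 10 min reagent incubation at ambient temperature.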
NPC1 promoter act: qHTS Assay for NPC1 Promoter Activators. Huh7 NPC1 promoter luciferase reporter, 24 h. 2.4% of 320,000 active. Potency, µM (series often up to 9.22 µM), for inactives: at the top dose activation, hits mostly activators; further: % of control where 0% means no effect; nearly all actives have a fitted effect of over 60% in size
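Readout is luciferase luminescence, reflecting NPC1 promoter activation in stably transfected Huh7 cells after 24 h compound exposure at 37 °C in reduced-serum medium with 10% FBS.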
Starred values were filed as active, the others as inactive; ? = inconclusive; . = not tested or not shown; [ ] = dose if it differs, or a comment. The call rests on the fitted dose curve; in most records, active means well fitted curve in the direction sought with a large enough effect; inconclusive means small, poorly fitted or top-dose-only effect, or another doubt; inactive means no such curve, though single readings can be large; an effect the other way counts as inactive or inconclusive. Potency means the concentration at half of the fitted maximal effect.

SMILES	KinaseGlo FLuc	SMN2 splice enh	FLuc modulator	Rab9 promoter act	NPC1 promoter act
CN(C(=O)CSc1nnc2[nH]c(=O)cc(-c3ccccc3)n12)c1ccccc1	.	.	19µM*	.	.
Cn1cccc1/C=N/NC(=O)c1ccncc1	.	.	-20%	-2%	-7%
COc1ccc(-n2cc(-c3ccccc3)c3c(N4CCCC(C)C4)ncnc32)cc1 (configuration not stated)	.	.	-15%	.	.
CC(Sc1nc2ccccc2c(=O)n1C)C(=O)Nc1ccc2c(c1)OCCO2 (configuration not stated)	.	.	-19%	-25%	-15%
O=C(O)C(Cc1cccs1)C(=O)O	-4%[7.66 µM]	-3%[9.22 µM]	.	.	.
O=C(NNC(=O)c1cccs1)c1ccc(F)cc1	.	.	-8%	5%	14%
CC(=O)O/N=C/c1c(N2CCOCC2)n(C)c2ccccc12	-7%	-62%	14%	-5%	-9%
COc1ccc(-c2c3c(=O)n(C)c(=O)n(C)c3c3c(-c4ccccc4)nc4ccccc4n23)cc1	.	-9%	-3%	.	.
CCOc1ccc(NC(=O)c2cc(=O)c3cc(CC)ccc3o2)cc1	.	5%	1%	.	.
C[C@@]1(C(=O)O)CCC[C@@H]1C(=O)O	-1%[7.66 µM]	-20%[9.22 µM]	.	.	.
CCCCc1nc2cc(C(=O)N3CCNC(=O)C3)ccc2o1	.	.	-3%	2%	-3%
Oc1ccc(-c2csc(-c3ccccc3)n2)cc1O	5%	?	15µM*	-1%	18%
COc1ccccc1N(Cc1ccccc1)S(=O)(=O)c1cccc(C(=O)O)c1	-1%	5µM*	0%	0%	1%
Cc1ccnc(Nc2nc(-c3ccc(Cl)cc3)cs2)c1	.	.	2.7µM*	2.8µM*	2.8µM*
COc1ccccc1C(=O)NNC(=O)c1ccc(F)cc1	-9%	11µM*	?	?	26%
Cc1cccc(N=Nc2c(N)n[nH]c2N)c1	.	.	?	22%	13%
CCOc1cc(-c2ccc(OC(=O)c3ccccc3F)cc2)cc(=O)c2c(C)oc(C)c12	.	.	-13%	.	.
CC(C)CNc1nc(NC(C)(C)C)nc(Oc2ccc(=O)n(-c3ccccc3)n2)n1	.	9%	-2%	.	.
CCN1CCN(Cc2ccccc2NC(=O)Nc2ccc(C)cc2)CC1	-1%	?	24µM*	4µM*	?
O=C(Nc1nc(-c2ccco2)cs1)c1ccccc1	0%	7%	11µM*	?	?
C(=N\Nc1nc(N2CCOCC2)nc(N2CCOCC2)n1)/c1ccco1	-1%	-12%	4%	0%	-6%
COc1cc(C(=O)Nc2ccc3nc4n(c(=O)c3c2)CCCC4)ccc1Br	.	.	0%	-1%	-2%
Cc1nn(-c2ccccn2)c2nc(-c3cccs3)cc(C(=O)NCc3ccco3)c12	2%	.	6.7µM*	3%	1%
CCOc1ccc(-c2cc(C(=O)NCc3ccc(OC)cc3)c3c(-c4ccc(F)cc4)[nH]nc3n2)cc1	.	.	-3%	.	.
Cc1cc(Cl)ccc1N=c1ssnc1Cl	0%	-23%	?	-1%	0%
SMILES	KinaseGlo FLuc	SMN2 splice enh	FLuc modulator	Rab9 promoter act	NPC1 promoter act
Cc1c(C(=O)N2CCOCC2)oc2c1-c1nn(CC(=O)NCc3ccccc3)cc1CC2	.	.	-3%	.	.
COc1cccc(NC(=S)NCc2ccncc2)c1	1%	-12%	2%	1%	1%
Fc1ccc(-c2nnc(NC3=NCCCCC3)o2)cc1	11µM*	-21%	0.6µM*	0.089µM*	?
Cn1c(SCc2c(F)cccc2Cl)nnc1-c1cccs1	-2%	20µM*	15µM*	2.2µM*	?
Cc1ccccc1OCC(=O)NCC(c1ccc(Cl)cc1)N1CCCCC1 (configuration not stated)	.	.	-7%	.	.
Cc1ccc(Cl)cc1NC(=O)CN(C)S(=O)(=O)c1ccc2c(c1)n(C)c(=O)c(=O)n2C	.	1%	3%	.	.
O=C(Cc1cccs1)NCc1ccc(Cl)cc1Cl	.	.	15µM*	2.8µM*	3.2µM*
O=C(COc1ccccc1Cl)Nc1nc2c(s1)CCCC2	.	.	21µM*	.	.
COc1cc(-c2nc3ccc(N4CCN(C)CC4)cc3[nH]2)cc(OC)c1OC	-4%	16µM*	13µM*	-5%	0%
Cc1occc1C(=O)N/N=C/C=C/c1ccccc1	-14%	13µM*	?	3.5µM*	3.5µM*
O=C(Oc1cccnc1)c1ccccc1[N+](=O)[O-]	3%	30%	-2%	-1%	3%
CC(C)=NNc1ncnc2nc[nH]c12	-5%[7.66 µM]	6%[9.22 µM]	.	.	.
CCN(CC)C(=S)SCC(=O)c1ccc(F)cc1	-4%	18µM*	15µM*	2.5µM*	2.5µM*
COc1ccc(N2CC(NC(=O)c3ccc4c(c3)OCO4)CC2=O)cc1 (configuration not stated)	.	.	-2%	.	.
CC(C)CNc1nc(Oc2ccc(OCC(N)=O)nn2)nc(N2CCOCC2)n1	.	5%	-5%	.	.
O=C(Nc1nc2ccccc2[nH]1)Nc1ccccc1F	.	.	1.1µM*	?	?
Cc1ccccc1NC(=O)NCCc1nc2ccccc2[nH]1	2%	?	-2%	4%	-5%
Cc1nc(C(C)NC(=O)c2cc(COc3ccc(F)c(F)c3)on2)cs1 (configuration not stated)	.	.	-3%	-3%	-16%
CCOc1ccc(-c2nc3c(c(CC)nn3-c3ccccc3)c3cc(OC)c(OC)cc23)cc1	.	5%	2%	.	.
CC(=O)Nc1cccc(/C(C)=N/Nc2nc3ccccc3s2)c1	-1%	11µM*	11µM*	?	2%
COc1ccc2cc(-c3nc4ccc(C(=O)O)cc4[nH]3)c(=O)oc2c1	.	.	0.12µM*	.	.
COc1ccc2c(c1)O[C@H](c1ccc3c(c1)OCO3)[C@@H](OC(=O)NS(=O)(=O)c1ccc(F)cc1)C2=O	1%	-6%	.	.	.
COc1ccc(NC(=O)c2cc(-c3ccccc3)on2)cc1	.	.	?	2%	1%
CC1(C)Cc2c(sc(NC(=O)c3ccco3)c2C#N)CO1	1%	?	1.9µM*	3.2µM*	1.6µM*
Cc1cc(SCC(=O)c2ccccc2)nc(=O)[nH]1	.	.	15µM*	4µM*	2.5µM*
C/C(=N\NC(=O)COc1ccccc1)c1ccc(O)cc1	-1%	.	?	21%	18%
